SMILES strings stand for the structures. Screen size: about 1,000 compounds; about 25 (2%) were called active.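 The calls were made as follows: active = rising signal whose fitted curve reaches the 0.54 level within the top valid dose, showing a melting point (actives reach about 13 µM in these data); inactive = the rest, including activity in the opposite direction.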 Not all results are given here.

A short description of the experiment: SYPRO orange dye artefact, no FGF22 present – biochemical, cherry-picked samples, RT-PCR instrument, artefact control for FGF22 binder project, dose response (AID 743019). Also: value is where the raw curve crosses a fixed level and not half-maximal. As to conditions: compound-only SYPRO orange thermal shift counter-screen, no protein; at 38 µM (top of the series) unless noted.
`COc1cc([N+](=O)[O-])ccc1NC(=O)CN1CCCC1`: the result was inactive. On to `C[C@H]1CN([C@@H](C)CO)C(=O)Cc2cc(NC(=O)Cc3cn(C)c4ccccc34)ccc2O[C@@H]1CN(C)Cc1ccccc1`, for which the outcome is “inactive [at 42 µM]”. For `Cc1ccc(S(=O)(=O)N(C)C[C@@H]2Oc3cc(C4=CCCC4)ccc3S(=O)(=O)N([C@@H](C)CO)C[C@@H]2C)cc1` the value was “inactive [at 42 µM]”. On to `O=C(NN1C(=O)C2C3C=CC(O3)C2C1=O)c1ccccc1` (stereo not given), for which the outcome was inactive. On to `O=C(N[C@@H]1C=C[C@H](CC(=O)N2CCCCC2)O[C@H]1CO)c1cccc(F)c1`, for which the outcome was inactive.

Take `CCn1ccnc1CN(C)C(=O)c1ccc2nc(Cc3ccc(OC)cc3)oc2c1`: the result was inactive. For the compound `C[C@@H]1CN([C@@H](C)CO)S(=O)(=O)c2ccc(-c3ccncc3)cc2O[C@@H]1CN(C)C(=O)Nc1ccc(F)cc1`, the outcome was inactive. In the case of `O=C(N/N=C/c1ccc([N+](=O)[O-])cc1)c1c[nH]c2ccccc12`, the outcome was inactive. `COc1ccccc1NC(=O)N1[C@H](C#N)[C@H](c2ccccc2)[C@H]1CO`: the outcome was “inactive [at 42 µM]”. For `O=C(NCCc1c[nH]c2ccccc12)C(=O)NCC1CCCO1` (stereo not given) the value was “inactive”. Turning to `O=C(c1ccccc1F)N1CC(=O)N2[C@H](C1)[C@H](c1ccc(-c3ccc(F)cc3)cc1)[C@@H]2CO`, the outcome is “inactive [at 42 µM]”. As for `CS(=O)(=O)c1ccc2nc(NC(=O)c3ccc(Cl)nc3)sc2c1`, the result was inactive. Regarding `OC[C@H]1[C@H](c2ccc(-c3cccnc3)cc2)[C@H]2CN(Cc3ccccn3)CCCCN21`, the outcome was inactive. On to `O=C(Nc1ccccc1F)N1[C@H](CO)[C@H]2c3ccccc3NC[C@H]21`, for which the outcome was “inactive [at 42 µM]”. As for `NS(=O)(=O)c1cccc(NC(=O)COC(=O)c2cc([N+](=O)[O-])ccc2N2CCCC2)c1`, the outcome was inactive.

On to `Cc1ccc(NC(=O)Nc2cccnc2)cc1`, for which the result was inactive.

`O=C(N/N=C/c1ccc(Cl)c(Cl)c1)c1ccc2nc[nH]c2c1`: the result was inactive. `Cc1ccc(S(=O)(=O)Nc2nc3ccccc3s2)cc1[N+](=O)[O-]`: the outcome was inactive. Consider `O=C(Nc1nnc(-c2ccccc2F)s1)c1ccccc1F`, for which the result was inactive.

Turning to `O=C(C[C@H]1CC[C@H]2[C@@H](COC[C@H](O)CN2S(=O)(=O)c2cccc(Cl)c2)O1)Nc1ccccc1`, the outcome was “inactive [at 42 µM]”.

In the case of `COCCN(C(=O)C(C)C)c1nnc(-c2ccc(C(C)(C)C)cc2)s1`, the result was inactive. For the compound `C[C@H]1CN([C@@H](C)CO)S(=O)(=O)c2ccc(C3=CCCC3)cc2O[C@H]1CN(C)C(=O)Nc1ccc2c(c1)OCO2`, the outcome was “inactive [at 42 µM]”. For `COc1ccc(-c2cc(=O)oc3cc(OCC(=O)N[C@@H](Cc4c[nH]c5ccccc45)C(=O)O)ccc23)cc1` the value was “inactive”. For `O=S(=O)(ON(c1ccccc1)S(=O)(=O)c1ccccc1)c1ccccc1` the value was “inactive”; for `O=C(Cc1cccnc1)N[C@H]1CC[C@H](CCn2cc(-c3ccccc3F)nn2)O[C@H]1CO`, “inactive”. Consider `CC(=O)Nc1ccc(S(=O)(=O)N(CCc2ccccc2)CC(=O)N/N=C/c2ccc(C(=O)O)cc2)cc1`, for which the result was inactive. The value for `CCCOc1ccc(NC(=O)CC2C(=O)N(C)C(=S)N2Cc2ccc3c(c2)OCO3)cc1` (stereo not given) was “inactive”. For `CC(C)NC(=O)N1C[C@@H]2[C@H](c3ccccc31)[C@H](CO)N2C(=O)c1ccccn1` the value was “inactive [at 42 µM]”; for `O=C(N/N=C/c1ccc(OCc2ccccc2)cc1)c1ccc(O)cc1`, “inactive”. With `C[C@@H]1CCCCO[C@@H](CN(C)Cc2ccncc2)[C@H](C)CN([C@H](C)CO)C(=O)c2cc(NC(=O)Cc3ccccc3)ccc2O1`, the outcome was inactive. Turning to `Cc1cccc(S(=O)(=O)N2C[C@@H](O)COC[C@H]3O[C@H](CC(=O)Nc4ccc(-c5ccccc5)cc4)CC[C@@H]32)c1`, the outcome was “inactive [at 42 µM]”. Consider `CN1C(=O)c2cccc3c(N)ccc(c23)C1=O`, for which the result was inactive.

Consider `CN1C(=O)c2cc(NC(=O)c3cccc(F)c3)ccc2OC[C@@H]2O[C@H](CC(=O)N3CCc4ccccc4C3)CC[C@@H]21`, for which the outcome was inactive.

Regarding `COc1ccccc1C(=O)NNC(=O)c1ccc(NC(=O)c2ccccc2)cc1`, the outcome was inactive.

As to `C[C@@H]1CN([C@H](C)CO)S(=O)(=O)c2ccc(-c3ccncc3)cc2O[C@@H]1CN(C)C(=O)Nc1ccc(C(F)(F)F)cc1`, the result was inactive. `Cc1c(CCO)sc[n+]1CC(=O)OC12CC3CC(CC(C3)C1)C2`: the outcome was inactive. Consider `COc1ccc(-c2ccc([C@H]3[C@H]4CN(C(=O)c5ccc6c(c5)OCO6)CCCCN4[C@H]3CO)cc2)cc1`, for which the outcome is “inactive [at 42 µM]”.

Consider `CC(=O)N1c2ccc(S(=O)(=O)N3CCC(C(=O)NCc4ccc(F)cc4)CC3)cc2CC1C` (stereo not given), for which the outcome was inactive. For `CC(C)NC(=O)N(C)C[C@@H]1Oc2c(NC(=O)c3nc4ccccc4s3)cccc2C(=O)N([C@H](C)CO)C[C@H]1C` the value was “inactive [at 42 µM]”; for `CCCCN1CC(N2CCN(Cc3cccc(C)c3)CC2)CS1(=O)=O` (stereo not given), “inactive”; for `Cc1ccc(NC(=O)O/N=C/c2cccc([N+](=O)[O-])c2)cc1`, “inactive”.

With `CC(=O)NC[C@@H]1[C@@H](c2ccccc2)[C@@H](CO)N1C(=O)Cc1cccnc1`, the outcome is “inactive [at 42 µM]”. The value for `O=C(COc1ccc([N+](=O)[O-])cc1)Nc1cccc(C(=O)Nc2ccccc2C(=O)O)c1` was “inactive”; that for `CC(C)(C)N1C(=O)c2c(C(=O)OCc3ccccc3)[nH]c(-c3ccccc3)c2C1=O` was “inactive”; that for `COc1cc(NC(=O)c2ccc3c(c2)OCO3)ccc1NC(=O)c1cccs1` was “inactive”.

Turning to `O=C(C[C@H]1C[C@@H]2c3cc(NC(=O)Nc4ccc(C(F)(F)F)cc4)ccc3O[C@@H]2[C@@H](CO)O1)NCC1CC1`, the outcome is “inactive [at 10 µM]”. Regarding `CNC[C@@H]1Oc2ccc(NC(=O)C3CCCCC3)cc2C(=O)N([C@@H](C)CO)C[C@H]1C`, the result was inactive. Take `COCC(=O)Nc1ccc2c(c1)OC[C@H](C)N(C)C[C@@H](C)[C@@H](OC)CN(C)C2=O`: the outcome was “inactive [at 42 µM]”. For `O=C(N/N=C/c1c[nH]c2ccccc12)c1cc2ccccc2o1`, the result was inactive. Take `Cc1ccc(S(=O)(=O)NCCC(=O)Nc2ccc(C)c(Cl)c2)cc1C`: the result was inactive.
